Only some compounds are listed: those with a hit (about 21% of all), similar ones and a draw of the others.
Pf growth 48h: Primary qHTS for delayed death inhibitors of the malarial parasite plastid, 48 hour incubation. 310,000 tested, 5.9% active. AID 504832, 2011. Potency, µM (titrated, usually from 28.7 µM), for the others: at the highest dose activity change, negative = inhibition, most hits filed as inhibitors. P. falciparum luciferase growth in erythrocytes, 48 h; further: potency means the concentration at half of the fitted maximal effect; on the % scale 0 is the no-effect control and ±100 the full control effect
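Firefly luciferase activity from engineered P. falciparum reports growth; inhibitors lower the luminescent signal. Cultures contained 2% hematocrit erythrocytes at 0.1% final parasitemia.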
CHX counter: Cycloheximide Counterscreen for Small Molecule Inhibitors of Shiga Toxin; cell reporter, cycloheximide protein synthesis inhibition counterscreen; max response, %; 300,000 tested, 12% active; AID 2314, 2010; in the data active means max response mostly above about 13%, no sharp cut-off; inactive means mostly below about 14%; further: read at 38.3 µM for the half of the compounds with a filed dose; 0% is about no effect
Shiga toxin inh: A qHTS for Small Molecule Inhibitors of Shiga Toxin; inhibition, % at 38.7 µM; Vero cells, Shiga toxin protein synthesis inhibition reporter; AID 2315, 2010; 290,000 tested, 9.2% active; in the data active means inhibition mostly above about 28%, no sharp cut-off; inactive means mostly below about 43%; further: 0% is about no effect
Pf growth 96h: Primary qHTS for delayed death inhibitors of the malarial parasite plastid, 96 hour incubation; AID 504834, 2011; P. falciparum luciferase reporter growth, 96 h; Potency, µM (series often up to 28.7 µM), without a hit: at the highest dose activity change, negative = inhibition, usual class: inhibitors; 320,000 tested, 6.9% active; further: potency means the concentration at half of the fitted maximal effect; on the % scale 0 is the no-effect control and ±100 the full control effect
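P. falciparum expressing integrated firefly luciferase grown in erythrocytes (2% hematocrit, 0.05% parasitemia final) with compounds for 96 hours at 37 C, 5% CO2. Growth inhibition read as loss of luminescence after adding luciferase detection reagent.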
Sm TGR inh: qHTS Assay for the Inhibitors of Schistosoma Mansoni Peroxiredoxins; Schistosoma mansoni thioredoxin glutathione reductase (TGR), Q962Y6; purified TGR, DTNB reduction, TNB absorbance 405 nm; Potency, µM (highest dose often 114 µM), for the others: at the highest dose activity change, negative = inhibition, most hits filed as inhibitors; 360,000 tested, 3% active; further: potency means the concentration at half of the fitted maximal effect; on the % scale 0 is the no-effect control and ±100 the full control effect; nearly all actives have a fitted effect of over 60% in size
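TGR 20 nM + NADPH 100 uM (dispensed conc.), cpd preinc 15 min RT; start with NADPH (500 uM addition) then DTNB (15 mM addition). Kinetic TNB absorbance, 405 nm filter. Four-parameter Hill fit across titration.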
NS1 inh: qHTS Assay for Inhibitors of Influenza NS1 Protein Function; Potency, µM (series often up to 46.1 µM), for inactives: top-dose activity, positive = more growth; 270,000 tested, 0.4% active; AID 2326, 2010; calls by dose curve; further: potency means the concentration at half of the fitted maximal effect; actives are rising curves; nearly all actives have a fitted effect of over 50% in size
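Compounds were scored for reversing the slow growth caused by influenza A NS1 in S. cerevisiae, measured by optical density at 600 nm. Assay medium contained 2% galactose at pH 6.0; NS1-free yeast of the same strain were the positive control.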
Starred values were filed as active, the others as inactive; i = inactive; u = inconclusive; x = no result shown; + = active, no number; [ ] = remark or other dose. Unless noted, the call rests on the fitted dose curve; in most records, active means well fitted curve in the direction sought with a large enough effect; inconclusive means small, poorly fitted or top-dose-only effect, or another doubt; inactive means no such curve, though single readings can be large; an effect the other way counts as inactive or inconclusive.

SMILES	Pf growth 48h	CHX counter	Shiga toxin inh	Pf growth 96h	Sm TGR inh	NS1 inh
O=C(c1ccc2c(c1)OCO2)N1CCN(S(=O)(=O)c2ccc(Br)cc2Cl)CC1	u	x	x	u	-3.2%	x
COc1ccc(C)cc1NC(=O)CSc1nc2ccccc2nc1N1CCCC1	u	8.8	11.7	u	7.6%	24.3%
O=C(c1ccco1)N1CCCC(Nc2ccc3c(c2)OCCO3)C1 (stereo unspecified)	89.7%	43.2*	85.0*	-21.6%	-24.0%	-3.3%
O=C(O)c1ccccc1C(=O)N1CC=C(c2ccccc2)CC1	u	26.9*	71.9	37.4%	35.5µM*	-1.5%
Cc1ccc(C)n1-c1ccc(C(=O)Nc2ccccc2)cc1	u	33.6*	98.2*	u	25.1µM*	16.2%
N#Cc1c(-c2ccccc2Cl)cc(-c2ccccc2)nc1Br	-3.4%	-0.6	5.9	0.0%	-7.2%	-30.0%
Cc1ccc(N(Cc2cc3ccccc3[nH]c2=O)C(=O)c2ccco2)c(C)c1	u	1.5	-13.0	x	-14.6%	3.8%
Cc1ccc(C(=O)NCCc2cccc(Cl)c2)cc1[N+](=O)[O-]	52.2%	37.9*	+	u	-1.1%	-27.8%
Cc1cc(C(=O)Nc2ccc(CC(=O)O)cc2)c(C)o1	-9.5%	-6.2	-6.0	15.1%	-19.9%	3.4%
COc1ccc(C2CC(=O)C(C3NCCc4ccccc43)=C(O)C2n2cncn2)cc1 (stereo unspecified)	16.5µM*	6.4	-5.4	65.8%	0.6%	x
Oc1ccc(/C=N/NC(=S)NC2CC3CCC2C3)cc1 (stereo unspecified)	u	16.5*	37.2	u	-23.7%	2.1%
Cn1c(=O)c2c(ncn2CC(=O)OCC(=O)Nc2ccccc2)n(C)c1=O	6.4%	-4.2	-12.1	20.2%	7.5%	2.7%
O=c1c2ccccc2nnn1CSc1nnc(-c2ccco2)o1	-2.6%	20.2*	38.4	1.17µM*	-0.9%	-17.9%
c1ccc2c(c1)NC1(CCCC1)n1c-2nc2ccccc21	33.2%	26.9*	91.9*	18.3%	-24.3%	-37.3%
CN(C)c1nc(NC2CCC(NC(=O)c3ccc(F)c(F)c3)CC2)nc2ccccc12 (stereo unspecified)	x	-1.0	-2.4	x	x	x
Cc1ccccc1N=Nc1c(C)[nH]n(-c2ccccc2)c1=O	-1.0%	-4.0	8.3	38.3%	12.6%	5.2%
O=C(CN1CCOCC1)Nc1ccccc1Sc1ccc(Cl)cc1	-14.4%	1.7	-7.5	u	-12.0%	-26.1%
Cc1ccc(OCC(=O)OCc2cc(=O)n3nc(C4CCCCC4)sc3n2)cc1C	x	x	x	x	-5.6%	x
CN1CCN(Cc2nc3ccccc3c(=O)n2Cc2nc(-c3ccc([N+](=O)[O-])cc3)cs2)CC1	u	-8.8	-36.4	2.62µM*	-4.5%	20.3%
CN(C)c1cccc2c1c(NC(=O)Nc1ccc(F)cc1F)nn2C	9.6%	9.6	15.7	u	9.3%	4.2%
COc1ccc(C(=O)/C=C2/Sc3cc4c(cc3N2C)OCO4)cc1	27.8%	0.5	-10.8	2.08µM*	7.0%	5.6%
O=C(NCCc1ccccn1)C1CCCN(S(=O)(=O)Cc2ccccc2)C1 (stereo unspecified)	x	-1.7	-14.3	3.7µM*	6.5%	-7.6%
CCN(c1ccccc1)S(=O)(=O)c1cccc(C(=O)NCC(c2cccs2)N2CCOCC2)c1 (stereo unspecified)	14.7µM*	x	x	u	-13.9%	x
Cc1noc(C)c1C(=O)NCCc1ccc(Cl)cc1	0.0%	-1.7	16.7	x	8.6%	-4.5%
Cc1c(Cl)cccc1NC(=O)CCC(=O)N/N=C/c1ccc[nH]1	10.5%	1.0	11.7	u	u	7.8%
SMILES	Pf growth 48h	CHX counter	Shiga toxin inh	Pf growth 96h	Sm TGR inh	NS1 inh
CC(=O)C1=C(O)C(=O)N(c2cc(C(C)(C)C)on2)C1c1ccc(Br)cc1 (stereo unspecified)	10.4µM*	-1.3	15.9	x	-8.7%	15.0%
CC(C)CNS(=O)(=O)c1ccc(CCC(=O)Nc2ccc3c(c2)OCO3)cc1	-6.6%	-1.0	-5.5	4.15µM*	2.7%	10.2%
C=CCn1c(SCC(=O)N2CCCC2)nc2scc(-c3cccs3)c2c1=O	u	-0.8	-7.6	u	3.7%	7.8%
CC(OC(=O)CCc1nc2ccccc2[nH]c1=O)c1ccccc1 (stereo unspecified)	8.9%	-1.8	-13.1	u	-10.8%	x
Cc1ccc(NC(=S)N(CCCN2CCC(C)CC2)Cc2ccco2)cc1C	-7.1%	-2.5	-10.2	5.4%	48.1%	x
CCC(=O)c1ccc(N2CCCC2)c(F)c1	62.1%	28.2*	47.6*	-85.3%	-0.3%	1.8%
Nc1nnnn1CC(=O)N/N=C/C=C/c1ccccc1	8.8%	-2.0	23.7	0.5%	7.7%	3.8%
CCc1noc(C)c1C(=O)Nc1ccccc1N1CCOCC1	-3.1%	x	x	19.9%	-0.9%	x
CC(=O)c1cccc(CN2CCCC(CCC(=O)NCc3ccc(C)o3)C2)c1 (stereo unspecified)	u	-1.8	2.7	9.6%	-33.0%	-3.6%
CCN1C(=O)C(=C/C=C/c2ccco2)C(=O)N(CC)C1=S	4.7%	1.8	-5.4	432.2%	8.91µM*	2.7%
CCCC(=O)Nc1ccc(C(=O)Nc2cccc(OC)c2)cc1	91.5%	46.9*	67.5*	85.1%	4.0%	28.3%
CC(=O)Oc1ccc(N2C(=O)CCC2=O)cc1	23.4%	-1.3	-5.4	-12.5%	2.2%	-1.0%
CCN1CCc2c(sc(NC(=O)C3COc4ccccc4O3)c2C(N)=O)C1 (stereo unspecified)	33.3%	19.0*	62.2	-7.0%	-21.9%	5.7%
Cc1cc(C)n2nc(C(=O)Nc3ccc4c(c3)OCCO4)nc2n1	52.8%	x	x	38.2%	-18.2%	x
CCC(=O)c1c[nH]c(C(=O)N2CCOCC2)c1	0.2%	-3.5	-8.4	0.0%	-0.8%	0.0%
COc1cc(OC)c(Nc2nc3ccc(C)cc3n3nnnc23)cc1Cl	x	x	x	x	-1.5%	x
O=C(CCl)NC1(C(F)(F)F)C(=O)Nc2c1c(=O)[nH]c(=O)n2-c1ccccc1 (stereo unspecified)	22.9%	-1.3	13.7	14.0%	-8.5%	2.8%
Cc1cccc(N=N/C(=C\O)C(=O)c2cccs2)c1	u	34.9*	93.1*	11.7µM*	-4.2%	x
